# Several values for one entry are separate records, joined by “and”; a condition that tells them apart may be missing. Identical values can stand only once. Among all 340,000 compounds or so, about 5,100 (1.5%) were called active. This excerpt belongs to a sample that is enriched for actives. Values without a mark were called inactive.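 The calls were made as follows: active = mean Tm shift, scaled 0 neutral to 100 positive control, at about 1.3% or above, every replicate too (limit read from the data); inconclusive = no clear call, values can overlap the other calls; inactive = the rest.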
# Molecular target: Fibroblast growth factor 22 (Homo sapiens) (UniProt Q9HCT0)
# Sequence (Q9HCT0 whole entry, looked up): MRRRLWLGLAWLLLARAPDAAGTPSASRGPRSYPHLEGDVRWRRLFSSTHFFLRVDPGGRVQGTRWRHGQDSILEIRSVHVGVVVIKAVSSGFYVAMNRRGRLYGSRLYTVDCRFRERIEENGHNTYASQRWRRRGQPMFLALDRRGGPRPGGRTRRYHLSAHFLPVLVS
# Assay: binders of human FGF22 protein, primary screen, FGF22 synaptogenesis inhibitor project, biophysical, thermal shift, single point (AID 651658)
# Conditions: recombinant FGF22 thermal shift, SYPRO orange fluorescence; at 9.99 µM; hits give high values; percent of sucrose octasulfate shift, DMSO zero
row,Compound,"activity (Tm shift, normalised)"
1,C[C@@H]1CN([C@H](C)CO)C(=O)c2cc(NS(=O)(=O)c3cn(C)cn3)ccc2O[C@@H](C)CCCCO[C@@H]1CN(C)C(=O)CCC(F)(F)F,-0.484%
2,Cc1ccc(C(=O)NNC(=O)CSc2nnc3ccccn23)cc1,-0.076%
3,CCCNC(=O)N1C[C@@H](O)COC[C@H]2O[C@H](CC(=O)NCCCN3CCOCC3)CC[C@@H]21,-0.348%
4,C[C@H](CO)N1C[C@H](C)[C@H](CN(C)Cc2ccccc2)OCCCC[C@H](C)Oc2ccc(NC(=O)CCC(F)(F)F)cc2C1=O,-0.091%
5,Oc1cccc2cc(-c3ccncc3)cnc12,43.2% (active)
6,CC(C)c1ccc(OCC(O)CN2CCN(c3ccccn3)CC2)cc1 (stereo not drawn),-0.21%
7,C[C@@H]1CN([C@@H](C)CO)S(=O)(=O)c2ccc(C3=CCCC3)cc2O[C@H]1CN(C)C(=O)CC1CC1,-0.028%
8,CCC(=O)N1C[C@@H](C)[C@H](OC)CN(C)C(=O)c2ccc(NC(=O)COC)cc2OC[C@@H]1C,0.031%
9,CN(c1ccccc1)S(=O)(=O)c1cc(C(=O)OCC(=O)N2CCN(C(=O)c3ccco3)CC2)ccc1Cl,43.1% (active)
10,O=C(CN1CCOCC1)NC[C@@H]1N[C@@H](CO)[C@@H]1c1ccc(-c2ccccc2)cc1,0.456%
11,CC(NCC(=O)Nc1cc(Cl)cc(Cl)c1)c1ccccc1 (stereo not drawn),-0.134%
12,CCCCCOc1ccc(/C=C/C(=O)NCCc2nc3ccccc3[nH]2)cc1OC,0.206%
13,COc1cc2c(=O)n(C)c3ccccc3c2cc1OC,0.02%
14,O=C(c1ccc(F)cc1)n1cc(C(=S)N2CCOCC2)c2ccccc21,43.1% (active)
15,COc1ccc(CNC(=O)CCN2C(=O)c3ccccc3C2=O)cc1,-0.249%
16,CC1(C)CC(=O)C(CC(=O)N2CCC(Cc3ccccc3)CC2)C(=O)C1,41.9%
17,COc1cccc(C(=O)NNS(=O)(=O)c2ccc(F)cc2)c1,0.083%
18,Cc1noc(C)c1NC(=O)N(C)C[C@H]1OCCCC[C@@H](C)Oc2ccc(NC(=O)NC(C)C)cc2C(=O)N([C@H](C)CO)C[C@@H]1C,0.234%
19,COc1ccc(NC(=O)N[C@H]2C=C[C@H](CC(=O)NCc3ccccn3)O[C@H]2CO)cc1,0.256%
20,O=C(NCC[C@@H]1CC[C@@H](NC(=O)c2ccccc2F)[C@H](CO)O1)c1ccc2c(c1)OCO2,-0.277%
21,OC[C@H]1[C@H](c2ccc(-c3ccccc3F)cc2)[C@H]2CN(Cc3cncnc3)CCCCN21,0.4%
22,S=C(Nc1ccc(Br)cc1Cl)N1CCC2(CC1)OCCO2,43.8% (active)
23,CNC(=O)C[C@H]1CC[C@H]2[C@H](COc3ccc(NC(=O)c4cccc(F)c4)cc3C(=O)N2C)O1,-0.14% and 0.048%
24,C/C(=N\Nc1nc(N2CCOCC2)nc(N2CCOCC2)n1)c1ccc([N+](=O)[O-])cc1,0.46%
25,COc1ccccc1-n1c(SCC(=O)Nc2ccc(Cl)cc2)nc(O)c(Cc2ccccc2)c1=O,43.9% (active)

row,Compound,"activity (Tm shift, normalised)"
1,CO[C@@H]1CN(C)C(=O)c2ccc(NS(C)(=O)=O)cc2OC[C@H](C)N(C(=O)C2CC2)C[C@H]1C,-0.096%
2,CCCC1(C(=O)OC)NC(c2ccco2)C2C(=O)N(C)C(=O)C21 (stereo not drawn),43.8% (active)
3,COc1ccccc1-c1cnc2c(c1)C(=O)N([C@@H](C)CO)C[C@H](C)[C@H](CN(C)CC1CCOCC1)O2,0.358%
4,O=c1cnnc(Nc2ccccc2F)[nH]1,43.4% (active)
5,CCCC(=O)N1CC2(CCN(C(=O)C3CC3)CC2)c2c(n(C)c3cc(OC)ccc23)[C@H]1CO,0.143%
6,C/C(=N/OC(=O)c1ccc(Br)cc1)c1ccc(C)cc1,0.152%
7,CN(C)CC(=O)Nc1ccc2c(c1)[C@H]1C[C@H](CC(=O)NCc3ccccn3)O[C@@H](CO)[C@H]1O2,-0.026%
8,CC(C)NC(=O)N1[C@@H]2c3ccc(-c4ccc(F)cc4)c(=O)n3C[C@@H]2[C@@H](CO)[C@@H]1C(=O)N1CCOCC1,-0.32%
9,O=C(C[C@H]1C[C@H]2c3cc(NC(=O)Nc4ccc(F)cc4)ccc3O[C@H]2[C@@H](CO)O1)NCC1CC1,-0.077%
10,O=C(C[C@@H]1CC[C@@H](NC(=O)Nc2ccc(F)cc2)[C@@H](CO)O1)NCCN1CCCC1,-0.38%
11,Cc1ccc(NS(=O)(=O)c2ccc(C(=O)NCCCN3CCOCC3)cc2)cc1,-0.45%
12,O=C(Cc1cccnc1)N[C@H]1CC[C@H](CCn2cc(-c3ccccc3F)nn2)O[C@H]1CO,8.31% (active)
13,C[C@@H]1CN([C@@H](C)CO)C(=O)CCCn2cc(nn2)CO[C@@H]1CN(C)S(=O)(=O)c1ccccc1C#N,-0.156%
14,Cc1cc(C)cc(NC(=O)C2CCCN(S(=O)(=O)c3ccc4[nH]c(=O)ccc4c3)C2)c1 (stereo not drawn),-0.297%
15,COC(=O)C1=CN(c2ccc(F)c(F)c2)C=C(C(=O)OC)C1c1ccc([N+](=O)[O-])cc1,0.128%
16,O=S(=O)(N[C@@H]1CC[C@H](CCn2cc(C3(O)CCCC3)nn2)O[C@@H]1CO)c1ccc(Cl)cc1,-0.216%
17,CO[C@H]1CN(C)C(=O)c2cc(NC(=O)Nc3ccc4c(c3)OCO4)ccc2OC[C@@H](C)NC[C@@H]1C,-0.132%
18,CC1CN(C(=S)Nc2ccc(Br)cc2Cl)CC(C)O1 (stereo not drawn),0.064%
19,C[C@H]1CN([C@@H](C)CO)C(=O)c2cccc(NC(=O)Nc3ccccc3)c2O[C@H]1CN(C)S(=O)(=O)c1ccc(Cl)cc1,-0.286%
20,N#C[C@@H]1[C@H](c2ccccc2)[C@H](CO)N1C(=O)CN1CCOCC1,0.041%
21,CSc1ccc(CN(C)CC(=O)NCc2ccc(F)cc2)cc1,0.292%
22,CCc1ccccc1NC(=O)CN(C)S(=O)(=O)c1ccc2c(c1)c(=O)n(C)c(=O)n2C,-0.036%
23,Cc1cc(C)cc(NC(=O)CSc2ccccc2)c1,43.4% (active)
24,Cc1ccc(NC(=O)CC(=O)Nc2ccc(C)cc2)cc1,43.3% (active)
25,CC(=O)Nc1ccc(/C=N/Nc2ccc(C(=O)c3c(C)cc4ccccn34)cc2[N+](=O)[O-])cc1,-0.063%

row,Compound,"activity (Tm shift, normalised)"
1,COc1ccc(NC(=O)Nc2ccc3c(c2)C(=O)N([C@H](C)CO)C[C@@H](C)[C@H](CN(C)CC2CCCCC2)OCCCC[C@@H](C)O3)cc1,-0.629%
2,O=C(N/N=C/c1ccc([N+](=O)[O-])cc1)c1c[nH]c2ccccc12,1.58% (active)
3,Clc1ccc(C[n+]2cc(-c3ccccc3)n3c2CCC3)cc1,-0.249%
4,CCC(C)N(C(=O)COC(=O)c1nc(Cl)ccc1Cl)C1CCS(=O)(=O)C1 (stereo not drawn),0.546%
5,COC(=O)Cc1nc2c(N)nc(N)nc2[nH]c1=O,44% (active)
6,O=C(COc1ccc(Br)cc1)OCC(=O)c1ccc[nH]1,-0.019%
7,CC(C)CC(=O)Nc1ccc(Cc2ccncc2)cc1,-0.02%
8,COc1cccc(S(=O)(=O)N[C@H]2C=C[C@H](CC(=O)NCc3ccc(Cl)cc3)O[C@@H]2CO)c1,0.005%
9,COc1ccc2c3c([nH]c2c1)[C@@H](CO)N(C(=O)Nc1ccc(F)cc1)CC31CN(S(C)(=O)=O)C1,-0.554%
10,Cc1cccc(C)c1NC(=S)N1CCCCCC1,-0.275%
11,Cc1ccc(S(=O)(=O)NCCC(=O)NCc2ccc(Cl)cc2)cc1C,-0.011%
12,CCN1CCN(C(=O)CCN2C(=O)c3ccccc3C2=O)CC1,44.1% (active)
13,CCCCCOc1ccc(CSC2=NCCN2)cc1[N+](=O)[O-],43.9% (active)
14,OC(COc1ccccc1)CN1CCN(c2cccc(Cl)c2)CC1 (stereo not drawn),0.055%
15,COc1ccc(CN2CCN(C(=O)c3cc(C4CC4)nn3-c3ccccc3)CC2)cc1F,-0.038%
16,CN1C(=O)c2cc(NC(=O)c3ccccc3)ccc2OC[C@H]2O[C@@H](CC(=O)O)CC[C@@H]21,-0.04%
17,CC(C)NC(=O)N(C)C[C@H]1OCCCC[C@@H](C)Oc2ccc(NC(=O)C3CCCCC3)cc2C(=O)N([C@H](C)CO)C[C@H]1C,-0.185%
18,Cc1ccccc1OCC(O)CN1CCN(c2ccccn2)CC1 (stereo not drawn),44.2% (active)
19,CCC1([N+](=O)[O-])COC(c2ccc(C(C)C)cc2)OC1 (stereo not drawn),0.068%
20,CO[C@@H]1CN(C)C(=O)c2ccc(NS(C)(=O)=O)cc2OC[C@@H](C)N(C(=O)C2CCOCC2)C[C@@H]1C,-0.055%
21,CO[C@H]1CN(C)C(=O)c2cc(NC(=O)C3CCC3)ccc2OC[C@H](C)N(Cc2nccs2)C[C@H]1C,-0.288%
22,CO[C@@H]1CN(C)C(=O)c2cc(NC(=O)C3CC3)ccc2OC[C@@H](C)N(Cc2nccs2)C[C@@H]1C,0.295%
23,COc1ccc(NC(=O)CCNS(=O)(=O)c2ccc3c(c2)c(=O)n(C)c(=O)n3C)cc1OC,-0.132%
